This passage reports growth results from PubChem BioAssay (NCI).

Compounds without any hit were thinned out: in the full panel of roughly 83,000, 20% have a hit.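 96-well plates, one dose, 48 hours. Percent growth reported; active if below 10.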 A number with no mark means an inactive call. Active and inactive are the calls of the source.

What all share (experiment): NCI-60 one-dose screen, 48 h (100 = growth as untreated, 0 = no growth, -100 = all killed)
One experiment has as its system HCT-15 colon. The conditions noted are these: 10 µM unless noted.
The next experiment relates to HT29 colon. The conditions noted are these: 10 µM unless noted.
For another experiment, the system named is SNB-75 CNS. Conditions: 10 µM unless noted.
For the next experiment, the system named is SNB-19 CNS. The conditions noted are these: 10 µM unless noted.
For the next experiment, the system named is U251 CNS. The conditions noted are these: 10 µM unless noted.
A further experiment has as its system PC-3 prostate. The conditions noted are these: 10 µM unless noted.
In another experiment the test system is SK-MEL-5 melanoma. Conditions: 10 µM unless noted.
A further experiment deals with UACC-62 melanoma. Conditions: 10 µM unless noted.
For the next experiment, the system named is SK-MEL-28 melanoma. Conditions: 10 µM unless noted.
The test system of a further experiment is SK-MEL-2 melanoma. Conditions: 10 µM unless noted.
Another experiment concerns EKVX NSCLC. The conditions noted are these: 10 µM unless noted.
For a further experiment, the system named is SN12C renal. Conditions: 10 µM unless noted.
In the next experiment the test system is UO-31 renal. The conditions noted are these: 10 µM unless noted.
The next experiment concerns TK-10 renal. Conditions: 10 µM unless noted.
For the next experiment, the system named is ACHN renal. The conditions noted are these: 10 µM unless noted.
For another experiment, the system named is CAKI-1 renal. Conditions: 10 µM unless noted.
In a further experiment the test system is A498 renal. The conditions noted are these: 10 µM unless noted.
The subject of a further experiment is MOLT-4 leukemia. The conditions noted are these: 10 µM unless noted.
Another experiment relates to CCRF-CEM leukemia. Conditions: 10 µM unless noted.
A further experiment deals with LOX IMVI melanoma. Conditions: 10 µM.

`N#Cc1ccc(/C=N/NC(=O)c2[nH]c3ccc(Br)cc3c2-c2ccccc2)o1`: the growth was 8.65% (active) with HCT-15 colon; -15.3% (active) in the experiment on HT29 colon; 5.21% (active) with SNB-75 CNS; 34.5% in the experiment with SNB-19 CNS; 6.89% (active) with U251 CNS; 13.1% with PC-3 prostate. The growth in the experiment with SK-MEL-5 melanoma was -65.5% (active); in the experiment on UACC-62 melanoma, 15.2%; in the experiment with SK-MEL-28 melanoma, 27.4%; with SK-MEL-2 melanoma, 22.9%; in the experiment with EKVX NSCLC, 12.9%; with SN12C renal it was 5.87% (active). Besides, the growth was 24.8% in the experiment with UO-31 renal; 27.8% with TK-10 renal; 8.88% (active) in the experiment on ACHN renal; 26.9% in the experiment on CAKI-1 renal; 78.1% with A498 renal; 1.36% (active) in the experiment with MOLT-4 leukemia.

As to `N#Cc1c(-c2cccc3ccccc23)cc(-c2cccc(OCC(=O)O)c2)[nH]c1=O`, the growth was 100% in the experiment with HCT-15 colon; 102% in the experiment with HT29 colon; 73.7% in the experiment on SNB-75 CNS; 97.1% with SNB-19 CNS; 103% in the experiment with U251 CNS; 91.7% in the experiment on PC-3 prostate. The growth in the experiment on SK-MEL-5 melanoma is 100%; in the experiment with UACC-62 melanoma it was 90.5%; in the experiment on SK-MEL-28 melanoma, 102%; in the experiment with SK-MEL-2 melanoma, 115%; with EKVX NSCLC, 93.5%; with SN12C renal, 96.8%. For the same compound, the growth was 71.3% in the experiment on UO-31 renal; 104% with TK-10 renal; 100% with ACHN renal; 74.2% in the experiment on CAKI-1 renal; 99.3% in the experiment with A498 renal; 96.8% in the experiment with CCRF-CEM leukemia. Besides, the growth in the experiment with MOLT-4 leukemia is 85.7%.

`Cc1c(C(=O)NNC(=O)c2ccc(Cl)cc2)nnn1-c1ccc(Cl)cc1`: the growth in the experiment on HCT-15 colon is 93.5%; in the experiment on HT29 colon, 92.3%; with SNB-75 CNS it was 83.6%; with SNB-19 CNS, 95.1%; in the experiment with U251 CNS, 99.8%; in the experiment with PC-3 prostate it was 95.4%. Moreover, the growth was 99.5% with SK-MEL-5 melanoma; 86.1% in the experiment with UACC-62 melanoma; 94% in the experiment with SK-MEL-28 melanoma; 106% with SK-MEL-2 melanoma; 91.5% with EKVX NSCLC; 94.7% in the experiment on SN12C renal. Moreover, the growth is 74.1% with UO-31 renal; 96.1% with TK-10 renal; 103% in the experiment with ACHN renal; 87.2% in the experiment on CAKI-1 renal; 105% with A498 renal; 88.4% in the experiment with CCRF-CEM leukemia. For the same compound, the growth with MOLT-4 leukemia is 85.4%.

For `CSc1ccc(C(=O)Nc2ccc3nn(/C(C#N)=C/c4ccccn4)nc3c2)cc1`, the growth in the experiment on HCT-15 colon was -70.1% (active); in the experiment with HT29 colon, -88.6% (active); in the experiment with SNB-75 CNS, 33.1%; in the experiment on SNB-19 CNS it was -70.9% (active); in the experiment with U251 CNS, -84.1% (active); in the experiment on PC-3 prostate it was -28% (active). The growth is -54.9% (active) in the experiment on SK-MEL-5 melanoma; -91.2% (active) with UACC-62 melanoma; -83.5% (active) in the experiment on SK-MEL-28 melanoma; -77.8% (active) in the experiment with SK-MEL-2 melanoma; -96.3% (active) in the experiment with EKVX NSCLC; -45.5% (active) in the experiment with SN12C renal. Besides, the growth is -100% (active) in the experiment on UO-31 renal; -96.7% (active) with TK-10 renal; -96% (active) in the experiment on ACHN renal; -42.9% (active) with CAKI-1 renal; -33.8% (active) in the experiment on CCRF-CEM leukemia; -24.9% (active) in the experiment with MOLT-4 leukemia.

On to `CC1=C(C(=O)OCc2ccccc2)C(c2c(O)cc(O)cc2O)n2c(nc3ccccc32)N1` (centres undefined), for which the growth was 39% in the experiment on HCT-15 colon; 38.7% in the experiment on HT29 colon; 13% in the experiment with SNB-75 CNS; 59.7% in the experiment on SNB-19 CNS; 42.7% in the experiment with U251 CNS; 49.2% with PC-3 prostate. The growth in the experiment with SK-MEL-5 melanoma was 53%; with UACC-62 melanoma it was 14.7%; in the experiment on SK-MEL-28 melanoma, 60.2%; in the experiment on SK-MEL-2 melanoma, 58%; in the experiment with EKVX NSCLC it was 54.4%; in the experiment on SN12C renal, 74.8%. Moreover, the growth in the experiment with UO-31 renal is 46.4%; in the experiment on TK-10 renal it was 87.9%; in the experiment with ACHN renal, 46.6%; in the experiment on CAKI-1 renal, 39.4%; in the experiment on A498 renal, 102%; in the experiment with CCRF-CEM leukemia, 38.1%. Also, the growth with MOLT-4 leukemia was 60.6%.

Regarding `Cc1cc(N=C2NC(=O)CS2)n[nH]1`, the growth with HCT-15 colon was 104%; in the experiment on HT29 colon it was 114%; in the experiment on SNB-75 CNS, 107%; in the experiment on SNB-19 CNS, 103%; in the experiment on U251 CNS, 110%; with PC-3 prostate it was 100%. Further, the growth in the experiment with UACC-62 melanoma is 93.5%; in the experiment on LOX IMVI melanoma, 94.6%; in the experiment on SK-MEL-28 melanoma, 108%; in the experiment with SK-MEL-2 melanoma, 98.7%; with EKVX NSCLC it was 72.7%; in the experiment with SN12C renal, 101%. Besides, the growth in the experiment with UO-31 renal was 79.3%; in the experiment with TK-10 renal, 108%; in the experiment on ACHN renal it was 102%; in the experiment on CAKI-1 renal, 95.9%; in the experiment on A498 renal it was 124%.

For `Nc1nnc(-c2c[nH]c3ncc(Br)cc23)c(-c2c[nH]c3ccc(F)cc23)n1`, the growth in the experiment with HCT-15 colon was 25.3%; in the experiment with HT29 colon it was 21.8%; in the experiment on SNB-75 CNS, 33.7%; in the experiment with SNB-19 CNS, 50.6%; in the experiment on U251 CNS it was 45.5%; in the experiment on PC-3 prostate, 58.6%. Also, the growth is 0.13% (active) in the experiment with SK-MEL-5 melanoma; 15.6% in the experiment with UACC-62 melanoma; 29.8% in the experiment on SK-MEL-28 melanoma; 25.3% in the experiment with SK-MEL-2 melanoma; 38.8% with SN12C renal; 42.8% with UO-31 renal. For the same compound, the growth in the experiment on TK-10 renal was 67%; in the experiment with ACHN renal, 40.8%; in the experiment on CAKI-1 renal, 42.7%; in the experiment with A498 renal it was 74%; in the experiment on MOLT-4 leukemia, 9.73% (active).

For the compound `O=C(O)c1cccc(-c2ccc(/C=N/NC(=O)c3[nH]c4ccc(Br)cc4c3-c3ccccc3)o2)c1`, the growth in the experiment on HCT-15 colon was 70.4%; in the experiment with HT29 colon it was 107%; in the experiment with SNB-75 CNS, 57.8%; in the experiment with SNB-19 CNS it was 30.7%; in the experiment on U251 CNS it was 34.7%; with PC-3 prostate it was 86.4%. Besides, the growth was 84.2% in the experiment with SK-MEL-5 melanoma; 35.5% in the experiment on UACC-62 melanoma; 53.2% in the experiment with SK-MEL-28 melanoma; 61.4% in the experiment on SK-MEL-2 melanoma; 86.3% in the experiment on EKVX NSCLC; 81% in the experiment with UO-31 renal. Besides, the growth is 117% with TK-10 renal; 89.9% in the experiment on ACHN renal; 96.4% in the experiment with CAKI-1 renal; 9.68% (active) in the experiment with CCRF-CEM leukemia; 63.6% in the experiment on MOLT-4 leukemia.
